The target of assay [1] is Cytochrome P450 2D6 (Homo sapiens) (UniProt P10635). Kind of assay: qHTS Assay for Inhibitors and Substrates of Cytochrome P450 2D6 (AID 891). Also: nearly all actives have a fitted effect of over 60% in size. Also: potency is read from the fitted curve at half-maximal effect. The gist of the method: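 Human CYP2D6 (5 nM) with 30 uM Luciferin-ME EGE (at Km) in 100 mM KPO4, compound preincubated 10 min, then NADPH regeneration system for 60 min at room temperature. Luciferin read by luminescence; normalized to 1.43 uM quinidine.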
Cytochrome P450 2D6 (Homo sapiens), sequence (P10635 whole entry, looked up): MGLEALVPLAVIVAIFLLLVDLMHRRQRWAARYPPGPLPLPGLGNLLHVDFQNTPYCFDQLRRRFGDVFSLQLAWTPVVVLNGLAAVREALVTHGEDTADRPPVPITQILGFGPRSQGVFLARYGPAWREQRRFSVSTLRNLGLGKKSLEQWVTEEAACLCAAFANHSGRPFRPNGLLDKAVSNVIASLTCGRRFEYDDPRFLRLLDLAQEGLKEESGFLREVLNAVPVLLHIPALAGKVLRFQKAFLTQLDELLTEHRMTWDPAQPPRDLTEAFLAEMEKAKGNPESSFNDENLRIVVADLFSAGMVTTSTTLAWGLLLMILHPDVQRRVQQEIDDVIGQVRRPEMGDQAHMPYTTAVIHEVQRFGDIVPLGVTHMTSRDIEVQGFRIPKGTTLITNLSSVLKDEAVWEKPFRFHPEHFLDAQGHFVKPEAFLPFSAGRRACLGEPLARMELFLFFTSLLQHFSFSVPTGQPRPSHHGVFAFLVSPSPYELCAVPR
(In general: In qHTS, concentration-response curves come from the screen itself.)

The target in assay [2] is Cytochrome P450 2C9 (Homo sapiens) (UniProt P11712). The experiment in a line: qHTS Assay for Inhibitors and Substrates of Cytochrome P450 2C9 (AID 883). Also: nearly all actives have a fitted effect of over 60% in size. Also: potency is read from the fitted curve at half-maximal effect. As to activity change, negative = inhibition: % is scaled to controls: 0 for no effect and ±100 for the full control effect. The gist of the method:
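Turnover of Luciferin-H (100uM, KM) by 10nM human CYP2C9 was measured over 60 min at 37C with NADPH regeneration; inhibitors and some substrates reduce luminescence. Data normalized to sulphaphenazole 57uM.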

Assay [3] deals with Cytochrome P450 2C19 (Homo sapiens) (UniProt P33261). Kind of assay: qHTS Assay for Inhibitors and Substrates of Cytochrome P450 2C19 (AID 899). Also: nearly all actives have a fitted effect of over 60% in size. Also: potency is read from the fitted curve at half-maximal effect. Summed up: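 Reactions contain 5nM enzyme, 10uM Luciferin-H EGE (KM) and 50mM KPO4; compound preincubates 10 min at 37C, NADPH regeneration starts turnover for 60 min. Luminescence after detection reagent gives activity.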
Cytochrome P450 2C19 (Homo sapiens), sequence (P33261 whole entry, looked up): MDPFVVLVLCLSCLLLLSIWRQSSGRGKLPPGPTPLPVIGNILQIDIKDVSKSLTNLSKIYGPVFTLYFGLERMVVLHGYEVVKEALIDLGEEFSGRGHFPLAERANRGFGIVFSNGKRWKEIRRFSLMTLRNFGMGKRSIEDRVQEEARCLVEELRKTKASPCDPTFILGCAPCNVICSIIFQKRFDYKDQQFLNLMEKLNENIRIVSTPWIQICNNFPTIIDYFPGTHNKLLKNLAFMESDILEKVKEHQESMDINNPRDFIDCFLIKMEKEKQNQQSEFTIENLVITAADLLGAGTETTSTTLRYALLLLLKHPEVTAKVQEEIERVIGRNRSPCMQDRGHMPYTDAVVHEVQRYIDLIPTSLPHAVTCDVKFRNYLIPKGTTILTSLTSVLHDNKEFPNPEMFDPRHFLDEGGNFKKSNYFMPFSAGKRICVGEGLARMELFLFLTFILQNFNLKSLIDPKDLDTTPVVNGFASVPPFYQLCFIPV
The nature of assay [4]: Confirmation and Secondary Assay for Modulators of Hemoglobin Beta Chain Splicing at IVS2 654 locus (AID 910).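 Also: HeLa cells stably carrying EGFP split by mutant beta-globin IVS2-654 intron; per-well total GFP intensity by laser scanning cytometry after 2-day treatment; % of control where 0% means no effect.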 Summed up:
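Readout: per-well total peak green fluorescence (488 nm ex, 500–520 nm em) from objects 5–250 µm, reflecting correct splicing of an EGFP-654 reporter. Compounds were applied for 2 days at 37 °C to overnight-plated HeLa EGFP-654 cells; controls were DMSO and 500 nM IVS2-654 PNA.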

A short description of assay [5]: Confirmation and Secondary Assay for Modulators of Hemoglobin Beta Chain Splicing at IVS2 705 locus (AID 930).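 Also: HeLa cells stably expressing the EGFP-705 splicing reporter; GFP fluorescence per well restored by corrected splicing of the IVS2-705 intron in EGFP; % of control where 0% means no effect.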 Summed up:
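HeLa EGFP-705 reporter; 500 cells/well, o/n 37C 5% CO2; cpd 2 d; 488 ex/500-520 em laser scan; total peak GFP intensity/well. Ref: 500 nM […] antisense PNA.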

Assay [6] can be described thus: Confirmatory screen GU Rhodamine qHTS for Zika virus inhibitors qHTS (AID 1347157). Also: nearly all actives have a fitted effect of over 70% in size. Also: potency is read from the fitted curve at half-maximal effect.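 As to activity change, negative = inhibition: plate controls were no-inhibitor wells for no effect and no-enzyme wells for full effect.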 The gist of the method:
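A qHTS format was used, with compound concentrations ranging up to 114 microM. Each compound was preincubated with 25 nM NS2B-NS3 protease, and the substrate was then added at 1.5 microM. Curves were fitted with a 4-parameter Hill model.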

Assay [7] is described as follows: Confirmatory screen NINDS Rhodamine qHTS for Zika virus inhibitors (AID 1347161). Also: potency is read from the fitted curve at half-maximal effect; nearly all actives have a fitted effect of over 60% in size. The gist of the method: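 Each compound, titrated, sat 15 min with 25 nM linked protease before 1.5 microM Rhodamine110 substrate went in. Fluorescence gain over the next 15 min, in pH 8.0 Tris with Tween 20, gave Hill-fitted curves.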
The test system of assay [8] is Zika virus NS2B-NS3 protease (linked). Kind of assay: 384 well plate NINDS AMC confirmatory qHTS for Zika virus inhibitors (AID 1347163). Also: potency is read from the fitted curve at half-maximal effect; nearly all actives have a fitted effect of over 50% in size. Summed up: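 Linked protease 5/30/60 nM final; cpds up to 1 mM final, ~15 min preinc. Substrate Ac-VKTGKR-AMC 30 microM final. RT, dark, 25 min; FI ex 355/em 460; normalized to no-enzyme/no-inhibitor ctrls.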
In assay [9] the test system is Zika virus NS2B-NS3 protease (linked construct). Kind of assay: 384 well plate NINDS Rhodamine confirmatory qHTS for Zika virus inhibitors (AID 1347164).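 Also: fluorescence from protease cleavage of Ac-LKRR-rhodamine 110 substrate; nearly all actives have a fitted effect of over 65% in size.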 Also: potency is read from the fitted curve at half-maximal effect.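 As to activity change, negative = inhibition: top concentration of the series differs between compounds; plate controls were no-inhibitor control for no effect and no-enzyme control for full effect.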 The gist of the method:
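Enzyme (final 5/30/60 nM) + cpd (DMSO), ~15 min; add Ac-LKRR-Rd 10 microM final; 25 min RT, dark; FI ex 485/em 538; normalized to no-enzyme, no-inhibitor ctrls; aprotinin intraplate ctrl.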

Assay [10] in a line: qHTS Assay for Lipid Storage Modulators (AID 1519; calls by dose curve). To be noted: Drosophila S3 cells, BODIPY lipid droplet/cell ratio, laser cytometry, cells loaded with oleic acid. Summed up: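 Cells seeded at 5,000 per well were treated with compounds over a concentration series and loaded with oleic acid (400 uM, as added). Lipid droplet fluorescence (488 nm excitation, 500-530 nm channel) was read by laser-scanning cytometry and normalized to 20 uM Triacsin C.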

The target of assay [11] is Cytochrome P450 2D6 (Homo sapiens) (UniProt P10635). Kind of assay: Cytochrome P450 family 2 subfamily D member 6 (CYP2D6) small molecule antagonists: luciferase biochemical (cell-free) qHTS assay (AID 1645840; active = well fitted curve in the direction sought with a large enough effect in the repeat runs; an effect the other way counts as inactive or inconclusive; also: potency is read from the fitted curve at half-maximal effect; nearly all actives have a fitted effect of over 55% in size). Summed up:
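P450-Glo luminescent screen: recombinant CYP2D6 enzyme–proluciferin substrate mix preincubated with compound 10 min at room temperature, then NADPH regeneration added for 1 h at room temperature. Detection reagent added for 20 min; luciferin light read as relative luminescence units.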

In assay [12] the target is Cytochrome P450 2C9 (Homo sapiens) (UniProt P11712). Kind of assay: Cytochrome P450 family 2 subfamily C member 9 (CYP2C9) small molecule antagonists: luciferase biochemical (cell-free) qHTS assay (AID 1645842; active = well fitted curve in the direction sought with a large enough effect in the repeat runs; an effect the other way counts as inactive or inconclusive; also: potency is read from the fitted curve at half-maximal effect; nearly all actives have a fitted effect of over 55% in size). The gist of the method: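 Luminescence, after 20 min with luciferin detection reagent, reflected CYP2C9 turnover during a 1 h NADPH-driven reaction at 37C. Enzyme-substrate mix contained 0.4% bovine serum albumin and was preincubated with compound 10 min at room temperature.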
Cytochrome P450 2C9 (Homo sapiens), sequence (P11712 whole entry, looked up): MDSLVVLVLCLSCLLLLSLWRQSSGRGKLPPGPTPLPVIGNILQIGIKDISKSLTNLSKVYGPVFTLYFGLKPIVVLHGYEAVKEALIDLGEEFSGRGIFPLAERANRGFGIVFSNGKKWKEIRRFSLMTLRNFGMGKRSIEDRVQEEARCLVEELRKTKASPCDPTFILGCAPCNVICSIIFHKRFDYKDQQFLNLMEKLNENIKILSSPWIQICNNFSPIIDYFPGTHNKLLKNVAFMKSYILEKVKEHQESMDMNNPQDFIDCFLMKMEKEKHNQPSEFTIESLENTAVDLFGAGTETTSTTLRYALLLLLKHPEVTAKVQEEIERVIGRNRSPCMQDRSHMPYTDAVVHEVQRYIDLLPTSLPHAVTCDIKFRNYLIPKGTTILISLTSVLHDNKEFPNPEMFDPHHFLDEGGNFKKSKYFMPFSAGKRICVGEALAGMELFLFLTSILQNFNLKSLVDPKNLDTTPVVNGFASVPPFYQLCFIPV

The nature of assay [13]: AP1 Signaling Pathway (AID 357; active = well fitted curve in either direction with a large enough effect, not every such curve was filed as active;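 also: ME-180 reporter cells stimulated with EGF at its EC50 level; % is scaled to controls: 0 for no effect and ±100 for the full control effect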). The settings on record: ME-180 (cervical carcinoma) AP-1-bla reporter, EGF-induced, beta-lactamase ratio, 5 h; at 17.2 µM (top of the series). The gist of the method:
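Beta-lactamase reporter under AP-1 response element, ME-180 background. Stimulus: EC50 EGF. Compound exposure 5 h, 37 °C. Detection: CCF4, 2.5 h RT, 460/530 nm. Values: AC50 from titration.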

A short description of assay [14]: NFAT Signaling Pathway (AID 444; active = well fitted curve in either direction with a large enough effect, not every such curve was filed as active;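 also: carbachol stimulus at about its EC50 of 1 µM final; % is scaled to controls: 0 for no effect and ±100 for the full control effect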). The settings on record: Jurkat NFAT-bla M1, carbachol, beta-lactamase ratio, 5 h; at 17.2 µM (top of the series). The gist of the method:
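Read-out: CCF4 FRET ratio (460 nm/530 nm) after 1 h RT dye loading, used for %activity and AC50 from titration series. Cells: Jurkat NFAT-β-lactamase/M1 line, treated with compound plus 1 uM carbachol for 5 h, 37 °C.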

A short description of assay [15]: Tertiary RLuc qRT-PCR qHTS assay for Zika virus inhibitors (AID 1347169). Also: top concentration of the series differs between compounds; % is scaled to controls: 0 for no effect and ±100 for the full control effect; nearly all actives have a fitted effect of over 55% in size. The gist of the method: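 Vero, 1,000 cells/well, o/n 37 C; cpd pinned in DMSO; ZIKV-RLuc Cambodian, MOI 1-2, 48-72 h 37 C; live-cell RLuc substrate, lum read at 1-1.5 h.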
(In qPCR the cycle at which signal appears reflects the starting amount.)

A short description of assay [16]: Primary qHTS for small molecule stabilizers of the endoplasmic reticulum resident proteome: Secreted ER Calcium Modulated Protein (SERCaMP) assay (AID 1508630). Also: % is scaled to controls: 0 for no effect and ±100 for the full control effect. Summed up:
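GLuc-SERCaMP-expressing SH-SY5Y cells, pretreated 16 h with compound, are challenged with thapsigargin to empty ER calcium stores; after 4 h, coelenterazine is added directly to the medium and luminescence is imaged.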

Setting [17] is: measured here: cell count channel max response.
Where [18] appears, read: measured here: lipid channel max response.

Results filed as inconclusive are left out. Where a structure was tested more than once in an assay, its records may differ in their call. Calls of active or inactive are those of the source. Unless noted, calls follow the shape of the dose curve; as a rule, active = well fitted curve in the direction sought with a large enough effect; inconclusive = small, poorly fitted or top-dose-only effect, or another doubt; inactive = no such curve, though single readings can be large; an effect the other way counts as inactive or inconclusive.

For the compound `O=C(c1ccc(F)cc1)C1CCN(CCCCc2ccccc2)CC1`, the Potency in assay [1] is 0.0126 µM (active).
On to `COc1ccccc1N1CCN(C[C@@H]2CN3C(=O)N(C)c4ccccc4C3=N2)CC1`, for which the Potency result in assay [2] is “inactive”.
As for `NCCCCNS(=O)(=O)c1ccc2c(Cl)cccc2c1`, the Potency was 2 µM (active) in [2] and 2.5 nM (active) in assay [3].
With `Cc1ccc(C(=O)Cn2c3c(sc2=N)CCCC3)cc1`, the Potency result in assay [2], in assay [1] and in [3] was “inactive” throughout.
Consider `CCCCCCCCC(=O)NCc1cc(OC)c(O)cc1I`, for which the Potency in assay [1] was 7.94 µM (active).
Same read-out and setting: in the case of `N[C@H](C(=O)O)[C@H](OCc1ccccc1)C(=O)O` it was 7.94 µM (active).
Turning to `COc1ccc2cc(C(C)C(=O)O)ccc2c1` (centres undefined), the compound was called inactive in assay [4] and in [5].
On to `Cc1ccc(-c2cc(C(F)(F)F)c(C#N)c(SCC(=O)O)n2)cc1`, for which the Potency in assay [6] is 44.7 µM (active); in [7], 44.7 µM (active); in assay [8] it was 141 µM (active); in assay [9] it was 126 µM (active).
In the case of `CCCCCCCC/C=C\CCCCCCCC(=O)N[C@@H](CO)Cc1ccc(O)cc1`, the Potency entry in [2] was “inactive”. For the same compound, the Potency in [1] was 0.126 µM (active).
Take `O=C1c2ccc(O)c(O)c2C(=O)c2c(O)ccc(O)c21`: the compound was classed as inactive in [4] and in assay [5]. Moreover, the activity change, negative = inhibition in assay [10] (at 57.5 µM (top of the series)) is 6.47% (inactive). Further, the max response in assay [10] (setting [17]) is -10.7%; in assay [10] (setting [18]), -3.59%. Also, the Potency in assay [6] was 12.6 µM (active); in [7], 5.62 µM (active); in assay [8], 31.6 µM (active); in assay [11] it was 21.3 µM (active); in [12], 19 µM (active). Moreover, in assay [9], the Potency result is “inactive”.
With `O=C(OC1Cc2c(O)cc(O)cc2OC1c1cc(O)c(=O)c2c(O)c(O)cc(C3Oc4cc(O)cc(O)c4CC3OC(=O)c3cc(O)c(O)c(O)c3)c2c1)c1cc(O)c(O)c(O)c1` (centres undefined), the activity change, negative = inhibition in assay [10] (at 57.5 µM (top of the series)) was 15% (inactive). Also, the max response was -10.5% in assay [10] (setting [17]) and 7.68% in assay [10] (setting [18]). The Potency in assay [6] is 5.01 µM (active); in assay [7] it was 11.2 µM (active); in [8] it was 2.24 µM (active). Besides, the Potency result in assay [9] is “inactive”.
For `COc1cc(-c2ccc(N=Nc3ccc4c(S(=O)(=O)O)cc(S(=O)(=O)O)c(N)c4c3O)c(OC)c2)ccc1N=Nc1ccc2c(S(=O)(=O)O)cc(S(=O)(=O)O)c(N)c2c1O`, the activity change, negative = inhibition is 15% (inactive) in assay [13], 0.00688% (inactive) in assay [14], 3.4% (inactive) in assay [10] (at 25.7 µM (top of the series)) and -28.6% [at 7.35 µM] (inactive) in assay [16]. Also, the Potency result in assay [2], in assay [1], in [9] and in assay [15] was “inactive” each time. Besides, the Potency in assay [3] was 3.98 µM (active) and inactive; in assay [6] it was 2.82 µM (active); in assay [7], 2 µM (active); in [8], 7.08 µM (active). In addition, the max response was found to be 1.95% in [10] (setting [17]) and 8.3% in [10] (setting [18]).
Take `O=C(Nc1cccc(C(=O)OCc2cc(=O)n3nc(C4CC4)sc3n2)c1)c1cccc(Cl)c1`: the Potency in assay [6] is 56.2 µM (active).
Take `CCc1nn2c(=O)cc(COC(=O)c3ccccc3NC(=O)c3ccc(C(C)(C)C)cc3)nc2s1`: the Potency result in assay [6] is “inactive”.
As to `CCCCCN=c1ccn(Cc2ccccc2)c2ccccc12`, the values for the Potency in [2] and in assay [3] were 0.316 µM (active) and 251 nM (active), respectively.
As for `CNc1ncnc2c1ncn2[C@H]1C[C@H](OP(=O)(O)O)[C@H](COP(=O)(O)O)O1`, the Potency in [1] was 5.01 µM (active).
As to `CCN(Cc1cccc(S(=O)(=O)O)c1)c1ccc(C(=C2C=CC(=[N+](CC)Cc3cccc(S(=O)(=O)O)c3)C=C2)c2ccc(O)cc2S(=O)(=O)O)cc1`, the Potency in assay [6] is 4.47 µM (active); in assay [7] it was 3.55 µM (active); in assay [8] it was 63.1 µM (active).
On to `CC(C)(C)c1ccc(S(=O)(=O)c2cnc(SCC(=O)Nc3ccc4c(c3)OCCO4)[nH]c2=O)cc1`, for which the Potency in [6] was 7.08 µM (active); in [7], 6.31 µM (active); in assay [8], 316 µM (active); in assay [9] it was 31.6 µM (active). For the same compound, the Potency result in assay [15] is “inactive”.
Consider `O=C(Nc1ccccc1C(F)(F)F)c1ccc2oc(=O)c(S(=O)(=O)c3ccc(F)cc3)cc2c1`, for which the Potency entry in assay [6] is “inactive”.
As to `CC(C)(C)c1ccc(C(=O)Nc2ccc(C(=O)OCc3cc(=O)n4ccsc4n3)cc2)cc1`, in [6], the Potency result was “inactive”.
Take `COC(=O)c1ccc([C@H]2Nc3ccc(S(=O)(=O)Nc4cccc(C)c4)cc3[C@H]3C=CC[C@H]32)cc1`: the Potency was 25.1 µM (active) in assay [6], 25.1 µM (active) in assay [7], 141 µM (active) in assay [8] and 158 µM (active) in [9]. In assay [15], the Potency entry was “inactive”.

For the origin of these results see PubChem BioAssay (NCATS).
